Assay [1] is described as follows: Quantitative High-Throughput drug screen in 47 multiple myeloma cell lines against the NCATS MIPE library collection: MMM1_PLB cell viability assay (AID 1918976). Also: nearly all actives have a fitted effect of over 35% in size. The essentials:
(§1)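 Plated at 500 cells per well, myeloma lines received MIPE 4.0 compounds by pin tool. Following 48 h culture at 37 °C, CellTiter-Glo luminescence gave viability relative to DMSO and media-only controls.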

The nature of assay [2]: Quantitative High-Throughput drug screen in 47 multiple myeloma cell lines against the NCATS MIPE library collection: MOLP8_DSMZ cell viability assay (AID 1918977). Also: nearly all actives have a fitted effect of over 45% in size. The essentials: as §1
Assay [3] in a line: Quantitative High-Throughput drug screen in 47 multiple myeloma cell lines against the NCATS MIPE library collection: NCIH929_DSMZ cell viability assay (AID 1918978). Also: nearly all actives have a fitted effect of over 35% in size. The essentials:
as §1

Assay [4] is described as follows: Quantitative High-Throughput drug screen in 47 multiple myeloma cell lines against the NCATS MIPE library collection: MM1S_ATCC cell viability assay (AID 1918980). Also: nearly all actives have a fitted effect of over 45% in size. An outline of the steps: as §1
The nature of assay [5]: Quantitative High-Throughput drug screen in 47 multiple myeloma cell lines against the NCATS MIPE library collection: MM1R_ATCC cell viability assay (AID 1918981). Also: nearly all actives have a fitted effect of over 35% in size. An outline of the steps: as §1
Assay [6] in a line: Quantitative High-Throughput drug screen in 47 multiple myeloma cell lines against the NCATS MIPE library collection: LP1_DSMZ cell viability assay (AID 1918982). Also: nearly all actives have a fitted effect of over 35% in size. An outline of the steps:
as §1

Assay [7] can be described thus: Quantitative High-Throughput drug screen in 47 multiple myeloma cell lines against the NCATS MIPE library collection: KMS34_JCRB cell viability assay (AID 1918985). Also: nearly all actives have a fitted effect of over 40% in size. The essentials: as §1
Assay [8] can be described thus: Quantitative High-Throughput drug screen in 47 multiple myeloma cell lines against the NCATS MIPE library collection: KMS28PE_JCRB cell viability assay (AID 1918983). Also: nearly all actives have a fitted effect of over 35% in size. The essentials:
as §1

A short description of assay [9]: Quantitative High-Throughput drug screen in 47 multiple myeloma cell lines against the NCATS MIPE library collection: L363_DSMZ cell viability assay (AID 1918984). Also: nearly all actives have a fitted effect of over 40% in size. The essentials:
as §1

A short description of assay [10]: Quantitative High-Throughput drug screen in 47 multiple myeloma cell lines against the NCATS MIPE library collection: OCIMY1_PLB cell viability assay (AID 1918979). Also: nearly all actives have a fitted effect of over 35% in size. As to viability: series mostly up to about 46 µM. An outline of the steps:
as §1

The structures appear in SMILES notation. Inconclusive results are not listed. Activity calls are given as the source filed them. Calls follow the shape of the dose curve; as a rule, active = well fitted curve in the direction sought with a large enough effect; inconclusive = small, poorly fitted or top-dose-only effect, or another doubt; inactive = no such curve, though single readings can be large; an effect the other way counts as inactive or inconclusive.
Potency is read from the fitted curve at half-maximal effect.

As for `O=C1c2c(O)cc(O)cc2O[C@H](c2cc(O)c(O)c(O)c2)[C@H]1O`, the Potency in assay [1] was 10.5 µM (active); in assay [2], 18.7 µM (active); in assay [4], 20.9 µM (active); in [5], 23.5 µM (active); in assay [6] it was 20.9 µM (active); in assay [7], 11.8 µM (active). For the same molecule, in assay [3], the Potency entry was “inactive”.
Consider `COc1cc2ncnc(Nc3ccc(F)c(Cl)c3)c2cc1OCCCN1CCOCC1`, for which the Potency is 54 µM (active) in assay [1]; 48.1 µM (active) in [2]; 4.29 µM (active) in [3]; 3.03 µM (active) in [4]; 21.5 µM (active) in assay [5]; 48.1 µM (active) in assay [6]. Moreover, the Potency in assay [8] is 42.9 µM (active); in [9], 8.55 µM (active); in assay [7], 42.9 µM (active).
On to `O=C(O)c1ccc(-c2cc3cccnc3c(-c3ccc4nonc4c3)n2)cc1`, for which the Potency in assay [1] was 26.4 µM (active); in [2], 26.4 µM (active); in assay [3], 26.4 µM (active); in assay [4], 23.5 µM (active).
With `O=C(Nc1ccccc1-c1cn2c(CN3CCNCC3)csc2n1)c1cnc2ccccc2n1`, the Potency in assay [1] is 10.5 µM (active); in assay [2] it was 9.35 µM (active); in [3], 7.43 µM (active); in [10] it was 16.6 µM (active); in assay [4], 23.5 µM (active); in assay [5], 20.9 µM (active). In addition, the Potency in assay [6] and in assay [8] was 23.5 µM (active) throughout.
As to `CCOC(CN1C(=O)[C@](CC(=O)Nc2ccc(C)cc2)(NC(=O)Nc2ccc(C)cc2)c2ccccc21)OCC`, the Potency in assay [1] was 23.5 µM (active). The Potency entry in assay [2] and in assay [6] was “inactive” in each case.
Regarding `COc1cc2nc(-c3ccc(N4CCN(C)CC4)cc3)nc(NCCN3CCOCC3)c2cc1OC`, the Potency in [1] was 0.0743 µM (active); in assay [2] it was 0.0418 µM (active); in [3] it was 0.296 µM (active); in [10] it was 0.148 µM (active); in assay [4] it was 0.0187 µM (active); in assay [5], 0.0118 µM (active). Moreover, the Potency in [6] and in assay [9] was 0.132 µM (active) each time.
Turning to `CC(C(=O)O)c1ccc(-c2ccccc2)c(F)c1` (stereo unspecified), the Potency in assay [1] was 1.87 µM (active); in assay [3], 16.6 µM (active); in [4], 26.4 µM (active). Also, the Potency result in [2], in [5], in assay [6] and in [8] was “inactive” each time.
As for `NC(CO)(CO)CCc1ccc(Sc2cccc(OCc3ccccc3)c2)cc1Cl`, the Potency in assay [1] is 23.5 µM (active); in assay [3] it was 20.9 µM (active); in assay [10], 26.4 µM (active); in assay [4], 3.32 µM (active); in assay [5], 10.5 µM (active); in assay [6] it was 20.9 µM (active). Also, in assay [9], the Potency was 10.5 µM (active).
Take `C=C1C(=O)OC2C=C(C)CCC=C(C)CCC12` (stereo unspecified): the Potency in [1] is 11.8 µM (active); in assay [2], 16.6 µM (active); in assay [3], 20.9 µM (active); in [4] it was 23.5 µM (active); in [5], 23.5 µM (active); in assay [8], 23.5 µM (active). Moreover, the Potency in assay [9] was 29.6 µM (active).
`O=C(O)c1cc(O)c2c(c1)C(=O)c1cccc(O)c1C2=O`: the figures for the Potency in assay [1] and in assay [8] were 2.15 µM (active) and 30.3 µM (active), respectively. In addition, the Potency entry in assay [3], in assay [10] and in [4] was “inactive” each time.
With `CCOC(=O)C1=C(N)Oc2ccc(Br)cc2C1C(C#N)C(=O)OCC` (stereo unspecified), the Potency in assay [1] was 20.9 µM (active); in assay [2], 18.7 µM (active); in [3] it was 20.9 µM (active); in assay [4], 16.6 µM (active); in assay [5], 23.5 µM (active); in assay [8], 26.4 µM (active).
Take `CC(=O)Nc1ccc([C@H](C)C(=O)Nc2ncc(C(C)C)s2)cc1`: the Potency in assay [1] is 6.62 µM (active); in assay [3], 0.264 µM (active); in assay [10], 5.9 µM (active); in assay [4], 0.418 µM (active); in assay [5] it was 0.743 µM (active); in [6], 2.35 µM (active). For the same molecule, the Potency in assay [8] was 7.43 µM (active).
As for `O=C(Nc1ccccc1Br)N[C@@H]1CCN(c2ccc(C(F)(F)F)cn2)C1`, the Potency in assay [1] was 23.5 µM (active). Also, the Potency result in assay [3], in assay [10], in assay [9] and in assay [7] was “inactive” each time.
As to `OC[C@H]1O[C@@H](n2cnc3c2NC=NC[C@@H]3O)C[C@H]1O`, the results for the Potency in assay [1] and in assay [3] were 20.9 µM (active) and 26.4 µM (active), respectively. The Potency entry in assay [2], in [10], in assay [5], in assay [6] and in assay [9] was “inactive” each time.
For `c1ccc2c(Cc3c[nH]c4ccccc34)c[nH]c2c1`, the Potency is 16.6 µM (active) in [1]; 18.7 µM (active) in assay [2]; 1.05 µM (active) in assay [3]; 1.32 µM (active) in [4]; 2.35 µM (active) in assay [5]; 26.4 µM (active) in assay [8].
Take `CO[C@H]1C=CC=C(C)C(=O)NC2=CC(=O)C(NCCN(C)C)=C(C[C@@H](C)C[C@H](OC)[C@@H](O)[C@@H](C)C=C(C)[C@@H]1OC(N)=O)C2=O`: the Potency was 1.66 µM (active) in assay [1]; 0.059 µM (active) in assay [3]; 0.132 µM (active) in [10]; 0.105 µM (active) in assay [4]; 0.0296 µM (active) in assay [5]; 0.418 µM (active) in assay [6]. Moreover, the results for the Potency in assay [8] and in [7] were 0.0166 µM (active) and 0.0132 µM (active), respectively.
For the molecule `CC=CC(=O)N(CC)c1ccccc1C`, the Potency in assay [1] was 3.72 µM (active); in [2] it was 0.0418 µM (active); in [4], 6.62 µM (active). Also, the Potency result in assay [3], in assay [5], in assay [6], in assay [8] and in assay [9] was “inactive” in each case.
As for `CC(C)[C@H](CO)Nc1nc(Nc2ccc(C(=O)O)c(Cl)c2)c2ncn(C(C)C)c2n1`, the Potency in assay [1] and in assay [3] was 23.5 µM (active) in each case.
As to `Cc1ccc(C(=O)Nc2cccc(C(F)(F)F)c2)cc1Nc1nc(-c2cccnc2)nc2c1cnn2C`, the Potency in assay [1] was 16.6 µM (active); in assay [3] it was 14.8 µM (active); in assay [10], 16.6 µM (active); in assay [4], 18.7 µM (active); in assay [5], 18.7 µM (active); in [6] it was 16.6 µM (active). Besides, in [7], the Potency is 16.6 µM (active).

(Values after PubChem BioAssay (NCATS).)
